# Experiments:
# [1] = target: Tyrosine-protein kinase SYK (Homo sapiens) (UniProt P43405); conditions: at 10 µM
# [2] = target: T1, Mitogen-activated protein kinase kinase kinase 7 (Homo sapiens) (UniProt O43318); conditions: at 10 µM
# T1 sequence (whole entry): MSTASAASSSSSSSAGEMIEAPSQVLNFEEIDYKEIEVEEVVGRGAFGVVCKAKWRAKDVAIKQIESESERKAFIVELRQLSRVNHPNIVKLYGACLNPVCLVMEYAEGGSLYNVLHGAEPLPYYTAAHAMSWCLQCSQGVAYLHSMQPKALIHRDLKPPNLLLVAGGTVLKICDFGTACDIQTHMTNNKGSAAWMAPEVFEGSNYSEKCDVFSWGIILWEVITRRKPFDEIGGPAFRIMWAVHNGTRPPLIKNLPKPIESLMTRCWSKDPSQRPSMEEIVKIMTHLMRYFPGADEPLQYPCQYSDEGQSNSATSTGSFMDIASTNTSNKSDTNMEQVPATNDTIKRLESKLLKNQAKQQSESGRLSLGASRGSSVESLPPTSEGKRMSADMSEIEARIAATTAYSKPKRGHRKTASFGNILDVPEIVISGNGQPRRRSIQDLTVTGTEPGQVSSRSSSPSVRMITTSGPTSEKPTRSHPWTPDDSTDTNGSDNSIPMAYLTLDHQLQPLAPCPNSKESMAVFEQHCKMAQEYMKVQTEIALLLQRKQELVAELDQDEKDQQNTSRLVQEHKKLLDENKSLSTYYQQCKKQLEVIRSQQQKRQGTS
# [3] = target: T2, Serine/threonine-protein kinase TAO1 (Homo sapiens) (UniProt Q7L7X3); conditions: at 1 µM
# T2 sequence (whole entry): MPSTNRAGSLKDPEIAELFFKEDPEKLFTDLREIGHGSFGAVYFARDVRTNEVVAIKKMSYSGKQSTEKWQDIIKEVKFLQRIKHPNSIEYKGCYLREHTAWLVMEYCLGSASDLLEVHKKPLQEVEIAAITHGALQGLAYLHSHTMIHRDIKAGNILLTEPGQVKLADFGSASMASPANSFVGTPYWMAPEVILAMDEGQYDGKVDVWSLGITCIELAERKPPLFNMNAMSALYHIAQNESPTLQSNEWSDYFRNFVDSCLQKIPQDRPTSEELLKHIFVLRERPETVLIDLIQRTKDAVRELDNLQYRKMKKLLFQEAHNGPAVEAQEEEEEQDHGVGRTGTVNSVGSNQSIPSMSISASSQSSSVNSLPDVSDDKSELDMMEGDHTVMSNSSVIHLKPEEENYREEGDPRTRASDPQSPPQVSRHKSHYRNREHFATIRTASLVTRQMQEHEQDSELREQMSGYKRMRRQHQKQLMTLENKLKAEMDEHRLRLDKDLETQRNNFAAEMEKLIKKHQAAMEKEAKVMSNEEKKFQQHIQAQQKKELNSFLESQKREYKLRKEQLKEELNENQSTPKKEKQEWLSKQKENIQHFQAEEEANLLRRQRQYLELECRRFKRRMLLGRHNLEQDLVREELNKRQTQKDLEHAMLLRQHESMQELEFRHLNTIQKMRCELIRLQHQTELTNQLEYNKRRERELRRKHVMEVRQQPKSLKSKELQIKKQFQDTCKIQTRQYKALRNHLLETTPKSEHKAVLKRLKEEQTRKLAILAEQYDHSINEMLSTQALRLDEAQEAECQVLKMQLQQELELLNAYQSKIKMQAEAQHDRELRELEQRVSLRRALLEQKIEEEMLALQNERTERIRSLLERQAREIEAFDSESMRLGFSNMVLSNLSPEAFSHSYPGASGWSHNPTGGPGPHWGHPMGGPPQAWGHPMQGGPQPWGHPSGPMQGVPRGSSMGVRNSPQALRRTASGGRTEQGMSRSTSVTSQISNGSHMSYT
# [4] = target: T2, Serine/threonine-protein kinase TAO1 (Homo sapiens); conditions: at 10 µM
# [5] = target: T3, Serine/threonine-protein kinase TAO2 (Homo sapiens) (UniProt Q9UL54); conditions: at 10 µM
# T3 sequence (whole entry): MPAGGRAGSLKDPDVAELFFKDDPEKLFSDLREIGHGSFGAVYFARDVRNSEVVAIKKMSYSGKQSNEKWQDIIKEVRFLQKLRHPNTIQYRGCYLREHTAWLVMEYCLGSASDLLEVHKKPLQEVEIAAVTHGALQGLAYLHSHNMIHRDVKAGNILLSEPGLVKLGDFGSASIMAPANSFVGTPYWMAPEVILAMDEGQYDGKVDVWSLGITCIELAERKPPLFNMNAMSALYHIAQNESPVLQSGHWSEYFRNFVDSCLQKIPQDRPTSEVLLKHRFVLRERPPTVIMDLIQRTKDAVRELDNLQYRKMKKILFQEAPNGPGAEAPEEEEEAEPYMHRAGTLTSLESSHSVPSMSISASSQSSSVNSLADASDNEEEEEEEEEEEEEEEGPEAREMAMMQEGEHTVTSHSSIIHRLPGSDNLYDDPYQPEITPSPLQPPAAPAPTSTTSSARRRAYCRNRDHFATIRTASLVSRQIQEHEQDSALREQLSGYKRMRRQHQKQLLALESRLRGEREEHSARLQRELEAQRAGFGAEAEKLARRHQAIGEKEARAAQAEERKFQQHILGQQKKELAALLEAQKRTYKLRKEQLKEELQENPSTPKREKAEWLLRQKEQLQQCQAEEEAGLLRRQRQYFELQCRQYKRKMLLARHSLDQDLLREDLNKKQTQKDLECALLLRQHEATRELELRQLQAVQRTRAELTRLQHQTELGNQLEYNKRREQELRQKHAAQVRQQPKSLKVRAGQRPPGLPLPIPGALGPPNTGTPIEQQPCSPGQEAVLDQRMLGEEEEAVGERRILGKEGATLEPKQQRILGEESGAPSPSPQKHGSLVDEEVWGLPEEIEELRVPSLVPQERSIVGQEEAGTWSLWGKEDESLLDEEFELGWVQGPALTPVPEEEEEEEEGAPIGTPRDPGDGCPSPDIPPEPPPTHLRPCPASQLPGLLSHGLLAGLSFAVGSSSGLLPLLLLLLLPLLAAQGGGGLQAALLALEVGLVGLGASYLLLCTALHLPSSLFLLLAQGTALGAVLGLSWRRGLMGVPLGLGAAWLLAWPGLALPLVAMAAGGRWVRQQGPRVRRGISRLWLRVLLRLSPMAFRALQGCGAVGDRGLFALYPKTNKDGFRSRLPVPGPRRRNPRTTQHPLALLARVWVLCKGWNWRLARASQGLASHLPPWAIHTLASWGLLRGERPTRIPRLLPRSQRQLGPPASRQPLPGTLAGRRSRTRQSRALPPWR
# [6] = target: T4, Serine/threonine-protein kinase TAO3 (Homo sapiens) (UniProt Q9H2K8); conditions: at 1 µM
# T4 sequence (whole entry): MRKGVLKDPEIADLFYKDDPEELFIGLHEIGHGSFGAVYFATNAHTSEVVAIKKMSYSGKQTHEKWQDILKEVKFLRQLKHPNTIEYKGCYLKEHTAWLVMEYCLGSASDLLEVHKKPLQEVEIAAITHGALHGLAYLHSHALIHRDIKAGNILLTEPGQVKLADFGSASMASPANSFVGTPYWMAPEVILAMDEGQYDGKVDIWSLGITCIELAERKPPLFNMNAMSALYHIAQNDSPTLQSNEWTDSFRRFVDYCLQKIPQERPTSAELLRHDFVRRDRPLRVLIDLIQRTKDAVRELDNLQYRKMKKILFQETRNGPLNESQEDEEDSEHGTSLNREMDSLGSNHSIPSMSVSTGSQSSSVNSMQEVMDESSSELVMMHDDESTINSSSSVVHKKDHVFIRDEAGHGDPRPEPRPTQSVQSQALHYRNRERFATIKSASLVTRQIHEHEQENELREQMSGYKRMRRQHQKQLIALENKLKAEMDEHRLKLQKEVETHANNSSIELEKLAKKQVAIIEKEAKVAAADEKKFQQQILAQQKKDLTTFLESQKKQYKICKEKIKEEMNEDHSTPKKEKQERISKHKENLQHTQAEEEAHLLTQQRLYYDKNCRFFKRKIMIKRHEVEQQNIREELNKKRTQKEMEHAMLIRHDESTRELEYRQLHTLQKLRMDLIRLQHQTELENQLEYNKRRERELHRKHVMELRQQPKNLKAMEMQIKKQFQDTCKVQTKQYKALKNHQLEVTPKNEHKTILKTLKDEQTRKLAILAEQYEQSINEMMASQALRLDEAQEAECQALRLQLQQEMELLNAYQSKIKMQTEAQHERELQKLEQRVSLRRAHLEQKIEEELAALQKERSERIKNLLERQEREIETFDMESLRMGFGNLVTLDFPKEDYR
# [7] = target: T4, Serine/threonine-protein kinase TAO3 (Homo sapiens); conditions: at 10 µM
# [8] = target: T5, Serine/threonine-protein kinase TBK1 (Homo sapiens) (UniProt Q9UHD2); conditions: at 1 µM
# T5 sequence (whole entry): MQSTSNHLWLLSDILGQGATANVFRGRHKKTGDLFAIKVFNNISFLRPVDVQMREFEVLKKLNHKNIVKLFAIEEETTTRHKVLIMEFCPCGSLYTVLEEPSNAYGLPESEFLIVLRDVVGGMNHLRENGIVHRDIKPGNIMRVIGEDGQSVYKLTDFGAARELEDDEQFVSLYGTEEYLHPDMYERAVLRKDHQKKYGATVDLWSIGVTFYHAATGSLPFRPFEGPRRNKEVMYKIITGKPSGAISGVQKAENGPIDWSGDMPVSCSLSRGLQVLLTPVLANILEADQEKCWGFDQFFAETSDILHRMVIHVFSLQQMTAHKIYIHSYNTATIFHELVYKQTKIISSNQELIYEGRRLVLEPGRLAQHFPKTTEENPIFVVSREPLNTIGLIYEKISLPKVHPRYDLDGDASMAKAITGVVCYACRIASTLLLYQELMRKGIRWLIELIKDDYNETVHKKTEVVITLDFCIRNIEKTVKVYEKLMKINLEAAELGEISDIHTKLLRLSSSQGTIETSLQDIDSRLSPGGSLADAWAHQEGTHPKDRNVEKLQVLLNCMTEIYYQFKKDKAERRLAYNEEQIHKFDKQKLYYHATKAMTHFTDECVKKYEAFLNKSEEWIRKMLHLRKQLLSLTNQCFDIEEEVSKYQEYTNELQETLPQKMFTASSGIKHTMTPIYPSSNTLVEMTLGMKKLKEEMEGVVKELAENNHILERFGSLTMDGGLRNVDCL
smiles,measurement,setting,value
Nc1ncnc2c1c(-c1ccc(Oc3ccccc3)cc1)cn2C1CCCC1,residual activity,[1],59%
same,residual activity,[2],81%
same,residual activity,[3],94%
same,residual activity,[4],81%
same,residual activity,[5],77%
same,residual activity,[6],92%
same,residual activity,[7],77%
same,residual activity,[8],61%

# Reference: ChEMBL document CHEMBL2218924, “A broad activity screen in support of a chemogenomic map for kinase signalling research and drug discovery” (Biochem J, 2013)
